ssDAF12 agonist: S. stercoralis DAF-12 activation, primary screen. hit rate 1% among 370,000. activation, % at 6.8 µM. HEK293 ssDAF-12/GRIP1 lit1-tk-luc reporter, luminescence; % of 3 µM dafachronic acid response;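 active = activation above the mean over all tested compounds plus 3 SD, cut at about 0.9% in these data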;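 note: 0% = DMSO-only wells and 100% = 3 µM delta7-dafachronic acid wells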
DAX1 inh-1: NR0B1 (DAX1) inhibition; P51843; HEK293 Gal4-DAX1 luciferase reporter, luminescence; inhibition, % at 6.75 µM; hit rate 0.99% among 340,000; AID 504766;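 active = inhibition above the mean over all tested compounds plus 3 SD, cut at about 4.2% in these data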;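 note: 0% = DAX1-transfected cells with DMSO and 100% = empty-vector control cells with DMSO; inhibition shows as a rise in luminescence from relieved DAX1 repression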
DAX1 inh-2: DAX1 (NR0B1) inhibition, primary screen | inhibition, % at 6.8 µM | HEK293T StAR-luciferase reporter, SF-1/DAX-1 repression relief | hit rate 1.1% among 370,000 | AID 652010;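 active = inhibition above the mean over all tested compounds plus 3 SD, cut at about 3.6% in these data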;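 note: 0% = DAX-1 cells with DMSO and 100% = cells lacking DAX-1 with DMSO; higher inhibition means more luminescence from relief of DAX-1 repression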
AHR activator: human AHR activation; P35869; AHR-responsive luciferase reporter cells, luminescence; activation, % at 5 µM; hit rate 2.5% among 320,000; in the data active = activation above about 47%;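 note: 0% = vehicle wells and 100% = reference agonist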
Target sequence (P35869 whole entry, looked up): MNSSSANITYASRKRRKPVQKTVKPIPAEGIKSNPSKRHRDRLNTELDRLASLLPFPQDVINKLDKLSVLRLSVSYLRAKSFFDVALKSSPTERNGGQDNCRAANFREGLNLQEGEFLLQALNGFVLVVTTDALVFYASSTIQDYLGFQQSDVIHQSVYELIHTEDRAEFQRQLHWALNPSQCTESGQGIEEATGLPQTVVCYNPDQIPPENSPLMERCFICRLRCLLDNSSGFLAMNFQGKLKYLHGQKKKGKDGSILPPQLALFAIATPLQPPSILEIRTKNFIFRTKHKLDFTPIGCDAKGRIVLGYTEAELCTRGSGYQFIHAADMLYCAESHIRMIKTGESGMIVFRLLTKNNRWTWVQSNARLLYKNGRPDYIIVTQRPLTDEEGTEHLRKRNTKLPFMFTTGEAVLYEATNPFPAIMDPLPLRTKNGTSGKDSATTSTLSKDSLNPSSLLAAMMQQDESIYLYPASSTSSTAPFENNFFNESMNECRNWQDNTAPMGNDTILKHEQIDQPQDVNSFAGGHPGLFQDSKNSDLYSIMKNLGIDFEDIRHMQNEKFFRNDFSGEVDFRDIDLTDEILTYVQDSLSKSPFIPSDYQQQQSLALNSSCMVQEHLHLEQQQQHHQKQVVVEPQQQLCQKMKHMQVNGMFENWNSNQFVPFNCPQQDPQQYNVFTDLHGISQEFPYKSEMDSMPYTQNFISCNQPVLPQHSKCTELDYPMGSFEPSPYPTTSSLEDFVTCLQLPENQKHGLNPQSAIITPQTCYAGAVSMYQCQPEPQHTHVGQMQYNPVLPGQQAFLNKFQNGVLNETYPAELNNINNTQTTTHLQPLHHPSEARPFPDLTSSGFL
hgDAF12 agonist: activates the H. glycines DAF-12 receptor ligand-binding domain | hit rate 1.8% among 370,000 | activation, % at 6.8 µM | HEK293 GAL4-hgDAF12 UAS-luciferase reporter, agonist luminescence; normalized to butyrate control | AID 687014;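 active = activation above a cutoff set at the mean of all screened compounds plus 3 SD, cut at about 10% in these data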;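 note: 0% = DMSO wells and 100% = sodium butyrate wells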
hcDAF12 agonist: activates DAF-12 receptor from parasite H. contortus; hit rate 1.4% among 370,000; HEK293 hcDAF-12 lit1-tk-luc reporter, luminescence; 0% DMSO, 100% Δ7-dafachronic acid; activation, % at 6.8 µM;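 active = activation above the mean of all tested compounds plus 3 SD, cut at about 5.5% in these data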;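 note: 100% = response to 3 µM Δ7-dafachronic acid high control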
* hit, by the source's call; nt = no result given. Rows were chosen to be rich in hits. Some 5.7% of all compounds tested hit in one or more screens of this group.

SMILES	ssDAF12 agonist	DAX1 inh-1	DAX1 inh-2	AHR activator	hgDAF12 agonist	hcDAF12 agonist
CCNC(=O)NC(=O)C(C)OC(=O)c1c(C)nn(Cc2ccccc2)c1Cl (centres undefined)	-2	6.3*	0	-2	-1	-1
COc1cc(CN2CCNCC2)cc(OC)c1OC	1.0*	0	0	2	5	1
CN(C)c1ccc(CCN2CCOCC2)cc1	1.2*	1	1	10	11*	3
Cc1c(C(c2ccccc2Cl)c2c(O)c3ccccc3oc2=O)c(=O)n(-c2ccccc2)n1C (centres undefined)	-1	4.3*	0	4	-2	-1
Cc1ccsc1C(=O)C1CCCN(Cc2cnn(C)c2)C1 (centres undefined)	-1	-1	0	3	-4	0
C=CCN1CC[C@]23c4c5ccc(O)c4OC2C(O)C=CC3[C@H]1C5 (some centres undefined)	-1	0	0	-1	-1	-2
S=P1(Oc2ccccc2)Nc2ccccc2N1	0	2	2	nt	12*	3
C[C@]12CC[C@H](O)CC1=CC(=O)C1C2CC[C@]2(C)C(=O)CCC12 (some centres undefined)	-1	1	1	-2	5	2
COc1ccccc1N1CCN(Cc2ccc(Br)s2)CC1	1	6.5*	-1	-4	1	-1
C[C@@H]1CC2C3CC=C4C[C@@H](O)CC[C@]4(C)C3CC[C@]2(C)[C@H]1O (some centres undefined)	-1	0	0	-1	1	5
O=c1c2ccccc2nc(-c2ccccc2)n1-c1ccccc1O	-1	1	0	63*	0	0
O=C(CN1CC(c2ccccc2)CC1=O)Nc1ccc(F)cc1 (centres undefined)	-2	5.2*	-1	2	2	-2
Cc1ccccc1-n1c(-c2ccc([N+](=O)[O-])cc2)nc2ccccc2c1=O	0	-1	-1	1	-4	-2
COC(=O)C1=C(c2ccc(-c3ccccc3)c(F)c2)C[C@@H]2CC[C@H]1N2C(=O)N1CCCC1	-2	-4	-2	-2	-7	-5
COc1cccc(CNC(=O)CCC(=O)N2C[C@H]3C[C@H](C2)c2cccc(=O)n2C3)c1OC	-2	3	1	0	0	-2
Cc1cc(OCC(=O)NCc2ccncc2)c2c3c(c(=O)oc2c1)CCCC3	-1	0	-1	64*	1	-1
COc1ccc(-n2nnnc2C(CCSC)N2CCC3(CC2)C(=O)NCN3c2ccccc2)cc1 (centres undefined)	-1	nt	-2	nt	2	-2
COc1ccccc1N=Cc1c(O)n(C)c(=O)n(C)c1=O	-1	0	0	73*	3	0
O=c1cc(CN2CCNCC2)nc2sccn12	-1	4.9*	0	-1	1	0
Cc1ccccc1CCNCc1cc2cccc(C)c2[nH]c1=O	1.0*	5.6*	0	8	-2	3
COc1ccc(-n2c(=O)[nH]c3ccccc3c2=O)c(OC)c1	-1	0	1	-1	-3	-2
CN1C(=O)NC(=O)/C(=C\C=C\c2ccccc2[N+](=O)[O-])C1=O	1.4*	nt	0	46	3	5
Cc1cc(C)cc(NC(=O)CCNC(=O)N2C[C@H]3C[C@@H](C2)c2cccc(=O)n2C3)c1	-2	4.3*	0	1	-3	-2
Cc1cc(OCC(=O)NC(Cc2ccc(Cl)cc2)C(=O)O)c2c3c(c(=O)oc2c1)CCC3 (centres undefined)	-1	5.8*	0	0	3	0
Cc1cc(=O)oc2c(C)c(OCC(=O)N3CCC(C(=O)O)(c4ccccc4)CC3)ccc12	-1	4.6*	1	-1	3	-1
SMILES	ssDAF12 agonist	DAX1 inh-1	DAX1 inh-2	AHR activator	hgDAF12 agonist	hcDAF12 agonist
COC(=O)C1=C(c2ccc(-c3ccccc3)c(F)c2)C[C@@H]2CC[C@H]1N2C(=O)N1CCc2cc(OC)c(OC)cc2C1	-2	-1	-1	-2	-3	-3
BrCC(Br)C1CCC(Br)C(Br)C1 (centres undefined)	0	0	0	-1	1	3
O=C(N/N=C/c1c(O)n(CCC2=CCCCC2)c(=O)[nH]c1=O)c1ccccc1	0	0	2	4	7	2
CC1(C)C(c2ccccc2)=NC(c2cccnc2)N1O (centres undefined)	-1	-1	0	2	1	1
Cc1ccc(-c2nc(N(C)C3CCN(C)CC3)c3ccccc3n2)cc1	0	2	1	25	6	6.0*
c1ccc(CCN2CCCCC2)nc1	-1	0	0	nt	0	-1
O=c1c2ccccc2nc(-c2ccccc2)n1-n1cccc1	-1	0	-1	74*	0	-2
O=c1c2ccccc2nc(/C=C/c2ccccc2F)n1-c1ccccc1O	-1	0	-1	22	1	0
Cc1ccsc1C(=O)C1CCCN(CCO)C1 (centres undefined)	0	4.8*	0	0	-4	0
N#CCCn1cc(C(=O)Nc2ccccc2Cl)c(-c2ccc(F)cc2)n1	-1	0	0	-2	-2	-3
COC(=O)C(O)(c1ccc(NC(=O)Oc2ccccc2)cc1)C(F)(F)F (centres undefined)	-2	5.5*	1	1	1	-1
O=C(N/N=C/c1c(O)n(Cc2ccc(F)cc2)c(=O)[nH]c1=O)c1ccccc1	-1	6.6*	0	1	11*	1
FC(F)(F)c1ccc2c(c1)ncn2C1CCN(Cc2nnnn2C2CCCCC2)CC1	-1	-1	0	56*	2	-1
CNC(=O)Oc1ccccc1C1CCCCC1	-1	0	0	nt	-2	-1
Cc1ncoc1C(=O)NCC1=C(c2ccc3ccccc3c2)C[C@@H]2CC[C@H]1N2Cc1ccco1	-1	0	2	nt	1	1
O=C1NC(=O)N(Cc2ccccc2)C(=O)/C1=C/N1CCCc2ccccc21	0	3	0	3	4	5.8*
Cc1cccc(N2C(=O)NC(=O)C3(Cc4cc(C)ccc4N(C)C3)C2=O)c1 (centres undefined)	0	0	0	38	4	4
N=Cc1c(O)n(-c2ccccc2)c(=O)n(-c2ccccc2)c1=O	-2	-1	-1	3	0	1
COc1ccc(OC)c(-n2c(O)c(/C=C3\C=Nc4ccccc43)c(=O)[nH]c2=O)c1	2.9*	1	0	15	7	4

Bioassay records deposited in PubChem BioAssay by The Scripps Research Institute Molecular Screening Center.
